UHRF1 MBD2 ctr: UHRF1 methylated DNA binding inhibitors, primary screen, counter-screen for MBD2 inhibitor project, biochemical, TR-FRET, human UHRF1, single concentration | E3 ubiquitin-protein ligase UHRF1 (Homo sapiens), Q96T88 | UHRF1 binding to methylated oligo | inhibition, % at 4.4 µM | 370,000 tested, 0.75% active | AID 687016, 2013; in the data active = inhibition above about 21%;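 also: UHRF1 SRA domain binding a hemimethylated CpG hairpin DNA probe; 0% = median of test compound wells and 100% = reference inhibitor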
MBD2 inh: inhibitors of MBD2 binding to methylated DNA, primary screen, biochemical, TR-FRET, DNA-binding domain, human | inhibition, % at 4.4 µM | 370,000 tested, 0.31% active | MBD2 binding to methylated oligonucleotide; in the data active = inhibition above about 13%
LEDGF integ inh: blockers of LEDGF/p75-dependent integrase strand transfer – biochemical, TR-FRET, high throughput, primary screen | HIV-1 integrase (with human LEDGF/p75) | TR-FRET IN-LEDGF/p75 DNA integration, Eu/Cy5 | inhibition, % at 3.7 µM | 370,000 tested, 0.64% active | AID 743269, 2014;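 active = inhibition above the screen-wide mean plus 3 SD, cut at about 13% in these data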;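 also: signal is the Cy5 over europium emission ratio at 671 and 618 nm; 0% = plate median of compound wells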
PRMT1 FP inh: PRMT1 methyltransferase inhibitors, primary screen, biochemical, fluorescence polarization. inhibition, % at 2.79 µM. recombinant PRMT1, activity-based probe fluorescence polarization. 370,000 tested, 1.3% active. Protein arginine N-methyltransferase 1 (Homo sapiens), Q99873;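 active = inhibition above about 21% made by adding two undisclosed values, limit read from the data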
Target sequence (Q99873 whole entry, looked up): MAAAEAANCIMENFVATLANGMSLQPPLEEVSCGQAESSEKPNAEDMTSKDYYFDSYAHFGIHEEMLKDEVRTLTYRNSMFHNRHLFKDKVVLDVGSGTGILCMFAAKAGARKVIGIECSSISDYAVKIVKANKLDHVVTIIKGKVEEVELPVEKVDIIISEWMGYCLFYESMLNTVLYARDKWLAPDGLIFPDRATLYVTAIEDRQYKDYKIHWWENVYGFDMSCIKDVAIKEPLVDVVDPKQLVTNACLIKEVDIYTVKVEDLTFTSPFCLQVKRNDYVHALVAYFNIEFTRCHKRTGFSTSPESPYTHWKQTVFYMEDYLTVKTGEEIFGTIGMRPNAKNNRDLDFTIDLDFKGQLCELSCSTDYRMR
ABHD5 PLIN5 PPI: ABHD5-PLIN5 interaction inhibitors, primary screen, cell lysate, split luciferase complementation, luminescence | inhibition, % at 4 µM | 360,000 tested, 0.78% active | AID 602281, 2012 | Perilipin-5 (Homo sapiens) + 1-acylglycerol-3-phosphate O-acyltransferase ABHD5 (Homo … | Split G. princeps luciferase complementation, 4 h;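 active = inhibition above the mean inhibition across every tested compound plus 3 SD, cut at about 22% in these data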;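 also: 0% = DMSO only wells and the 100% control is not disclosed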
rCAG RNA binder: binders of r(CAG) RNA repeats, primary screen, biochemical, fluorescence; inhibition, % at 3 µM; 370,000 tested, 1.3% active; r(CAG) RNA repeat, TO-PRO-1 dye displacement fluorescence;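 active = inhibition above the plate cutoff, the mean of all test compounds on that plate plus 3 SD, cut at about 35% in these data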;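 also: 0% = DMSO alone and 100% = 100 µM mitoxantrone as full dye displacement; higher means more dye released from RNA so lower well fluorescence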
rCAG binder conf: small molecules binding CAG repeat RNA – biochemical, fluorescence, confirmation; r(CAG) RNA repeat, TO-PRO-1 dye displacement fluorescence; shares compounds with rCAG RNA binder; inhibition, % at 3 µM; 4,300 tested, 70% active;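 active = inhibition above a per-plate cutoff, the mean inhibition of sample wells plus 3 SD, cut at about 35% in these data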;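 also: loss of TO-PRO-1 fluorescence as compound displaces dye from 1x1 AA loop RNA; 0% = DMSO only wells and 100% = 100 µM mitoxantrone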
DNA CAG counter: displacement of TO-PRO-1 from CAG DNA duplex, counter-screen for rCAG RNA repeat binder project, biochemical, fluorescence, TO-PRO-1 dye, d(CAG) DNA oligo; inhibition, % at 3 µM; 4,300 tested, 94% active; shares compounds with rCAG RNA binder; d(CAG) DNA oligo TO-PRO-1 dye displacement; AID 652068, 2013;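 active = inhibition above its plate's cutoff, the mean test-well inhibition plus 3 SD, cut at about 4.8% in these data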;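 also: 0% = DNA dye mix with DMSO and 100% = 100 µM mitoxantrone; hits displace the dye from DNA and so lower well fluorescence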
PRMT1 inh conf: PRMT1 methyltransferase inhibitors, confirmation, biochemical, fluorescence polarization, triplicate; shares compounds with PRMT1 FP inh; recombinant His-PRMT1, activity-based probe fluorescence polarization; inhibition, % at 2.79 µM; 3,300 tested, 42% active; AID 687036, 2013;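 active = mean inhibition across replicates above the hit cutoff derived for the earlier primary screen, cut at about 22% in these data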
UHRF1 DNA bind: UHRF1 methylated DNA binding inhibitors, counter-screen for MBD2 inhibitor project, biochemical, TR-FRET, human UHRF1; shares compounds with MBD2 inh; AID 720530, 2013; 1,000 tested, 25% active; UHRF1 binding to methylated oligonucleotide; inhibition, % at 4.4 µM; in the data active = inhibition above about 21%;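 also: UHRF1 SRA domain binding a labeled hemimethylated CpG hairpin DNA; 0% = vehicle only and 100% = reference inhibitor with vehicle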
MBD2 DBD conf: inhibitors of MBD2 binding to methylated DNA, confirmation, biochemical, TR-FRET, DNA-binding domain, human | shares compounds with MBD2 inh | TR-FRET MBD2-DBD binding to methylated oligonucleotide | inhibition, % at 4.4 µM | 1,000 tested, 26% active
IN multimer up: HIV-1 IN multimer formation enhancers, counter-screen for LEDGF/p75 integration inhibitor project, biochemical, TR-FRET; activation, % at 7.7 µM; AID 1053131, 2014; TR-FRET HIV-1 integrase multimerization; 2,000 tested, 17% active; shares compounds with LEDGF integ inh; in the data active = activation above about 8.9%
TRFRET interf: TR-FRET optical interference artefacts, confirmation, artefact control for LEDGF/p75-dependent integration inhibitor project, biochemical, HIV-1 IN multimerization; shares compounds with LEDGF integ inh; TR-FRET optical interference counterscreen; inhibition, % at 7.7 µM; 2,000 tested, under 10 active;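 active = inhibition above the mean over all tested compounds plus 3 SD, which no compound reached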;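 also: 0% = integrase with antibodies and DMSO and 100% = antibodies without integrase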
LEDGF integ conf: inhibitors of HIV-1 IN-LEDGF/p75 DNA integration, confirmation, biochemical, TR-FRET | shares compounds with LEDGF integ inh | TR-FRET LEDGF/p75-dependent HIV-1 integration | inhibition, % at 3.7 µM | 2,000 tested, 36% active | AID 1053136, 2014
Active calls of the source: *. A selection: hits, their analogues and other compounds. The true share with any hit is near 4.1%. Rule as the data show it, unless noted: active = inhibition above about 14%; inactive = the rest.

What do the screens show for `CCOC(=O)C1=C(C)N=c2s/c(=C\c3ccc(OCC(=O)O)cc3)c(=O)n2C1c1ccc(Cl)cc1` (centres undefined)?
UHRF1 MBD2 ctr: -2; MBD2 inh: 2; LEDGF integ inh: 3; PRMT1 FP inh: 30*; ABHD5 PLIN5 PPI: -6; rCAG RNA binder: 55*; rCAG binder conf: 73*; DNA CAG counter: 36*; PRMT1 inh conf: 10

What do the screens show for `Cc1sc2nc(SCC(=O)c3ccc(O)c(O)c3)n(C)c(=O)c2c1C`?
UHRF1 MBD2 ctr: 12; MBD2 inh: 12; LEDGF integ inh: 20*; PRMT1 FP inh: 4; rCAG RNA binder: 49*; rCAG binder conf: 50*; DNA CAG counter: 25*; IN multimer up: 26*; TRFRET interf: -93; LEDGF integ conf: 46*

What do the screens show for `COc1ccc(C(=O)C2(C(=O)NCc3ccccc3)CC(c3ccccn3)=NO2)cc1` (centres undefined)?
UHRF1 MBD2 ctr: -1; MBD2 inh: 0; LEDGF integ inh: 1; PRMT1 FP inh: -3; rCAG RNA binder: 0

What do the screens show for `O=C(O)Cc1ccc(N2N=C(c3ccccc3)CC2=O)cc1`?
UHRF1 MBD2 ctr: 18; MBD2 inh: 9; LEDGF integ inh: 26*; PRMT1 FP inh: 6; ABHD5 PLIN5 PPI: -34; rCAG RNA binder: 68*; rCAG binder conf: 22; DNA CAG counter: 6.0*; IN multimer up: 1; TRFRET interf: -5; LEDGF integ conf: 10

Results for Cc1ccc(CNC(=O)CSc2ccsc2[N+](=O)[O-])cc1 ?
UHRF1 MBD2 ctr: -4; MBD2 inh: 2; LEDGF integ inh: 2; PRMT1 FP inh: -1; ABHD5 PLIN5 PPI: 19; rCAG RNA binder: 12

Bioassay records from PubChem.
